Measurements as given in PubChem BioAssay.
Values without a mark were called inactive. Active and inactive are the calls of the source. Cut-off read from the data, not from the text of the source, unless noted: active = inhibition above about 33%; inactive = the rest.

Tests used:
[1] = StAR promoter reporter inhibitors, counter-screen for LRH-1 inverse agonist project, cell-based, luminescence, high throughput (AID 651611; in the data active = inhibition above about 28%); details: StAR promoter luciferase reporter counterscreen, at 3.6 µM, stronger effect = higher value
[2] = molecular target: Nuclear receptor subfamily 5 group A member 2 (Homo sapiens) (UniProt O00482); assay: NR5A2 activity suppression in reporter cells – cell-based, luminescence, confirmation (AID 651613; in the data active = inhibition above about 42%;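 note: HEK293T cells co-transfected with LRH-1 and StAR promoter luciferase reporter; 0% = vehicle wells and 100% = parental cells lacking receptor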); details: cell-based LRH-1 luciferase reporter, inverse agonism; at 3.6 µM; stronger effect = higher value
[3] = molecular target: Steroidogenic factor 1 (Homo sapiens) (UniProt Q13285); assay: inverse agonism at SF1 nuclear receptor – cell-based, luminescence, high throughput, counter-screen for LRH-1 inverse agonist project (AID 651614; in the data active = inhibition above about 44%;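 note: cells cotransfected with StAR promoter reporter and SF1 expression vector; 0% = vehicle on cells with receptor and 100% = vehicle on cells lacking receptor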); details: cell-based SF1 luciferase reporter, at 3.6 µM, stronger effect = higher value
[4] = compounds suppressing VP16-driven luciferase signal – cell-based, luminescence, high throughput, counter-screen for LRH-1 inverse agonist project (AID 651615); details: Gal4-VP16 luciferase reporter cells, at 3.6 µM, stronger effect = higher value

Steroidogenic factor 1 (Homo sapiens), sequence (Q13285 whole entry, looked up, the tested form may be a part): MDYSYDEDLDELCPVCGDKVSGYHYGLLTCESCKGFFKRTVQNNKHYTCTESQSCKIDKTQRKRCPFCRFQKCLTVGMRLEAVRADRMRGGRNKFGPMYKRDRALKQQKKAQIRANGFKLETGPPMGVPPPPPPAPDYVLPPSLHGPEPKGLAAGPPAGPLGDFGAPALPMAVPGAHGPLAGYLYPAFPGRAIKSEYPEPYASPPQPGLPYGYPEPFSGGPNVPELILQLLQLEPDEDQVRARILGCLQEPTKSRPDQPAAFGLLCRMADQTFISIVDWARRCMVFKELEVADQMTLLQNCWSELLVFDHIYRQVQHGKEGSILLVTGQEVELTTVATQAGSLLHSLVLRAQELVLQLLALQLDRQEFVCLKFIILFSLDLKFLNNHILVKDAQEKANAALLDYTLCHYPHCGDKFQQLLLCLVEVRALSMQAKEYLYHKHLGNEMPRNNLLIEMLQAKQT
Nuclear receptor subfamily 5 group A member 2 (Homo sapiens), sequence (O00482 whole entry, looked up): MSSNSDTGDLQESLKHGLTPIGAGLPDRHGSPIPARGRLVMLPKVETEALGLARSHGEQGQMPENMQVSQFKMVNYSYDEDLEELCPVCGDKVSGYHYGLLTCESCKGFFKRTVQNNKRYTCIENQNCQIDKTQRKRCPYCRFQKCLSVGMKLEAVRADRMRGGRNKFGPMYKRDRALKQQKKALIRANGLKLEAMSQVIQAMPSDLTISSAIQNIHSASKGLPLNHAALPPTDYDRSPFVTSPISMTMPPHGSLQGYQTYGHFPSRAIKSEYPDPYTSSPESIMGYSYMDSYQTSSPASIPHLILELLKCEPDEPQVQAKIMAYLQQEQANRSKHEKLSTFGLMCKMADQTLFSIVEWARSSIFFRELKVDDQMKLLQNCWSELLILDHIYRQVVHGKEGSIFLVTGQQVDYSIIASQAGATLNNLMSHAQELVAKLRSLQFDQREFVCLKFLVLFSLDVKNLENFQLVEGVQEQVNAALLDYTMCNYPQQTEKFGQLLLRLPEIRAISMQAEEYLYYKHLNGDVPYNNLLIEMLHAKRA

| Compound | inhibition [1] | inhibition [2] | inhibition [3] | inhibition [4] |
| --- | --- | --- | --- | --- |
| CCN1C(=O)c2cccc3c(S(=O)(=O)Nc4ccccc4O)ccc1c23 | 38.4% (active) | 34.1% | 36.2% | -88.6% |
| O=C(N/N=C/c1ccc([N+](=O)[O-])o1)c1ccccc1-n1cccc1 | 32.3% (active) | 71.6% (active) | 63.4% (active) | 0.97% |
| CCOC(=O)CCCc1ccc(/C(C)=N/NC(N)=S)cc1 | 21.6% | 62.4% (active) | 68.6% (active) | 26.4% |
| CCc1ccccc1NC(=O)CSc1nnc([C@@H](NC(=O)OC(C)(C)C)C(C)C)o1 | 5.95% | 45.9% (active) | 45.9% (active) | 0.4% |
| CS(=O)(=O)N1CCN(c2ccc(NC(=O)CSc3nnc(-c4ccco4)o3)cc2)CC1 | 4.74% | 54% (active) | 54.1% (active) | -2.76% |
| COc1ccc(NC(=O)COC(=O)c2cc(S(=O)(=O)N3CCCC3)ccc2O)cc1 | 4.86% | 52% (active) | 46.3% (active) | 0.43% |
| Cc1[nH][nH]c(=O)c1N=Nc1ccc(S(N)(=O)=O)cc1 | 20.7% | 52.1% (active) | 51.5% (active) | 6.39% |
| COc1ccc(CCNC(=O)COC(=O)Cc2ccccc2[N+](=O)[O-])cc1 | 8.86% | 65.5% (active) | 61.4% (active) | -6.51% |
| Cc1c(C)c2ccc(OCC(=O)N3CCN(C(=O)C4COc5ccccc5O4)CC3)cc2oc1=O (stereo not given) | 14.4% | 60.4% (active) | 59.1% (active) | -17.1% |
| c1cncc(-c2nc(N3CCCCCC3)c3ccccc3n2)c1 | 20.8% | 56.4% (active) | 62.8% (active) | 10.4% |
| O=C(NCc1ccc2c(c1)OCO2)c1cc([N+](=O)[O-])ccc1N1CCCCC1 | 44.1% (active) | 36.2% | 47.6% (active) | 30.3% |
| CCOc1ccc(CCNC(=O)COC(=O)c2cccnc2OCC)cc1OCC | 2.1% | 53.3% (active) | 48.7% (active) | 0.35% |
| COc1cc2c(cc1OC)-c1c(OC)c(OC)cc3ccnc(c13)C2=O | 41.2% (active) | 68.4% (active) | 59% (active) | 25.4% |
| Cc1cc(C)nc(NC(=O)c2ccc([N+](=O)[O-])o2)n1 | 17.2% | 61.6% (active) | 53.4% (active) | -11.8% |
| O=[N+]([O-])c1ccc(N2CCCC2)cc1N1CCCC1 | 9.77% | 56.8% (active) | 60.4% (active) | 8.32% |
| CCN(CC)C(=O)CSc1nc2ccc(NC(=O)CSc3nccn3C)cc2s1 | -37.7% | 0.81% | 7.59% | -9.75% |
| COc1ccc(O)c(/C=N/Nc2nc(Nc3ccccc3)nc(-n3nc(C)cc3C)n2)c1 | 21.3% | -28.7% | -41.8% | -35.4% |
| CCc1cc(=O)oc2c(C)c(OCC(=O)NCCCN3CCOCC3)ccc12 | 3.94% | 48.7% (active) | 42.6% | 2.03% |

| Compound | inhibition [1] | inhibition [2] | inhibition [3] | inhibition [4] |
| --- | --- | --- | --- | --- |
| CC1CC(C)CN(c2cc(N(C)CCO)c([N+](=O)[O-])c3nonc23)C1 (stereo not given) | 13.7% | 64.2% (active) | 63.6% (active) | -3.82% |
| COC(=O)CNc1nc(-c2cccnc2)nc2ccccc12 | 16.8% | 44.6% (active) | 42.2% | -0.85% |
| CN(C)c1ccc(S(=O)(=O)N2CCCCC2)cc1NC(=O)CCNC(=O)c1ccc(Cl)cc1 | 6.54% | 3.72% | 1.24% | -0.3% |
| COc1cc([N+](=O)[O-])ccc1NC(=O)C[n+]1ccccc1 | 15.1% | 58.8% (active) | 55.6% (active) | 3.98% |
| C#Cc1cccc(Nc2nc(NCCOC)nc3ccsc23)c1 | 26.9% | 47.1% (active) | 57.4% (active) | 5.35% |
| Cc1ccc(NC(=O)CSc2nc3ncc(Br)cc3[nH]2)cc1C | 10.7% | 54.5% (active) | 54.1% (active) | 1.21% |
| COc1ccccc1Cc1c(-c2ccc(OC)c(OC)c2)nc2c3ccccc3ccn12 | 8.86% | 40.2% | 32% | -1.36% |
| Cc1c(Cl)cccc1NC(=O)CSc1sc2c(O)cc(=O)[nH]c2c1C#N | -3.35% | 25.5% | 29.2% | 6.14% |
| COC(=O)c1ccc(NC(=O)CN2C(=O)CNC2=O)cc1 | 11.5% | 62.9% (active) | 50.9% (active) | -6.93% |
| CCOc1ccc(OCCC(=O)OCC(=O)Nc2ccc3c(c2)OCCO3)cc1 | -6.27% | 41.5% (active) | 37.1% | -6.23% |
| O=c1c2ccc(Cl)cc2nc(-c2cccc(C(F)(F)F)c2)n1O | 26.8% | 42.6% (active) | 35.4% | 46.2% (active) |
| O=C(C(=Cc1ccccc1)CN1CCCCC1)c1ccccc1 | 36.4% (active) | 66.8% (active) | 75.1% (active) | 82.8% (active) |
| Fc1ccc(Br)cc1SCCc1ccncc1 | 1.89% | 45.7% (active) | 34.9% | -2.36% |
| CCCc1cc(=O)oc2cc3oc(C)c(C)c3cc12 | -1.82% | 52.3% (active) | 50.5% (active) | -5.27% |
| C#Cc1cccc(Nc2nc(NC(C)C)nc3ccsc23)c1 | 17.7% | 63.6% (active) | 60.9% (active) | 20.3% |
| CC(=O)N1c2ccc(S(=O)(=O)N3CCC(C(=O)Nc4cccc(C)n4)CC3)cc2CC1C (stereo not given) | 18% | 57.1% (active) | 54.1% (active) | 51.9% (active) |
| OC(c1ccc2ccccc2n1)c1c(Cl)cccc1Cl (stereo not given) | 12.8% | 42.7% (active) | 41.4% | 17.8% |
